Pf growth 48h: P. falciparum growth inhibition at 48 hours (one generation). P. falciparum luciferase growth in erythrocytes, 48 h. Potency, µM (doses to about 28.7 µM), inactives show at the highest dose activity change, negative = inhibition, actives largely listed as inhibitors. hit rate 5.9% among 310,000; note: potency is the fitted concentration of half-maximal effect; % is set by controls: 0 for no effect and ±100 for the full control effect
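Compounds are pin-transferred into medium, infected erythrocytes (2% hematocrit, 0.1% parasitemia final) are added, and plates sit one parasite generation at 37 C in 5% CO2. Detection reagent is then added and luminescence measured.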
NS1 inh: influenza NS1 inhibition; Potency, µM (highest dose often 46.1 µM), for inactives: top-dose activity, positive = more growth; hit rate 0.4% among 270,000; AID 2326; calls by dose curve; note: potency is the fitted concentration of half-maximal effect; actives are rising curves; nearly all actives have a fitted effect of over 50% in size
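Growth recovery, yeast-based: influenza A NS1 expressed in S. cerevisiae causes slow growth, and suppressors are detected by OD600. The parent strain without NS1 is used as positive control.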
SARS PLP yeast: inhibitors of SARS-CoV papain-like protease in yeast; AID 485353; hit rate 0.19% among 330,000; S. cerevisiae expressing SARS-CoV PLpro, growth rescue; Potency, µM (doses to about 32.9 µM), for the others: top-dose activity, positive = growth rescue, actives largely listed as activators; calls by dose curve; note: potency is the fitted concentration of half-maximal effect; 0% is about no effect; nearly all actives have a fitted effect of over 55% in size
Pf growth 96h: P. falciparum growth inhibition at 96 hours; P. falciparum luciferase reporter growth, 96 h; Potency, µM (doses to about 28.7 µM), for the others: at the highest dose activity change, negative = inhibition, hits mostly inhibitors; hit rate 6.9% among 320,000; AID 504834; note: potency is the fitted concentration of half-maximal effect; % is set by controls: 0 for no effect and ±100 for the full control effect
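96 h incubation, 37 C, 5% CO2, of luciferase-reporter P. falciparum-infected RBCs (2% hematocrit, 0.05% parasitemia final) with test compounds; endpoint luminescence.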
Shiga toxin inh: blocks Shiga toxin action in Vero cells. Vero cells, Shiga toxin protein synthesis inhibition reporter. inhibition, % at 38.7 µM. hit rate 9.2% among 290,000. AID 2315; in the data active = inhibition mostly above about 28%, no sharp cut-off; inactive = mostly below about 43%; note: 0% is about no effect
CHX counter: affects cycloheximide protein synthesis inhibition readout, counter-screen; max response, %; hit rate 12% among 300,000; AID 2314; cell reporter, cycloheximide protein synthesis inhibition counterscreen; in the data active = max response mostly above about 13%, no sharp cut-off; inactive = mostly below about 14%; note: read at 38.3 µM for the half of the compounds with a filed dose; 0% is about no effect
* marks the source's active call; other numbers are inactive results; ? = inconclusive; . = no result given; [ ] = another dose, or the depositor's remark. Most compounds without a hit are left out; they make up all but 21% or so of the library. Unless noted, calls come from the whole dose curve; as a rule, active = well fitted inhibition curve with a large enough effect; inconclusive = small, poorly fitted or top-dose-only effect, or another doubt; inactive = no such curve, though single readings can be large or run the other way.

SMILES	Pf growth 48h	NS1 inh	SARS PLP yeast	Pf growth 96h	Shiga toxin inh	CHX counter
COC(=O)C1CC23C=CCN4CCC5(c6ccccc6NC15C2C)C43 (stereo not given)	1.5µM*	4%	2%	-5%	-6	-4
O=C(NCc1ccco1)c1nc(-c2ccc(F)cc2)no1	-4%	.	1%	?	41*	8
O=C1[C@H]2[C@@H](C(=O)N1c1cccc3ccccc13)C1(C(=O)c3ccccc3C1=O)N1CCC[C@@H]21	?	-11%	-16%	?	-9	-4
COc1ccc(OC)c(CCNC(=O)C(=O)Nc2ccc3nc4n(c(=O)c3c2)CCCCC4)c1	4.1µM*	-4%	-2%	4%	28	6
CC(=O)Nc1sc(N/N=C\c2ccc(O)cc2)nc1-c1cccs1	18%	3%	1%	8%	68*	27*
COc1ccc(CCN=C(N)NS(=O)(=O)c2ccc(C)c(C)c2)cc1	0%	.	2%	-1%	-3	-3
O=C(CN1CCN(S(=O)(=O)c2ccc(Cl)cc2)CC1)c1ccc(O)c(O)c1	-16%	3%	-2%	?	2	1
COc1ccc(Cl)cc1NC(=O)c1cnccn1	13%	-36%	-3%	?	20	13*
Cc1c(Cl)cccc1NC(=O)CC(Cc1ccccc1)C(=O)O (stereo not given)	-18%	7%	0%	-9%	19	3
C/C(=N\NC(=O)c1cccnc1)c1c(O)cc(C)oc1=O	22%	-13%	-19%	13%	34*	21*
CNC(=O)CC1C(=O)N(c2ccc(Cl)cc2)C(=S)N1CCc1ccc(OC)c(OC)c1 (stereo not given)	12µM*	2%	0%	-5%	-19	-3
COc1cccc(NC(=O)CN(C)C(=O)c2cccc(S(=O)(=O)N3CCN(c4ccc(F)cc4)CC3)c2)c1	-20%	.	-1%	?	.	.
COc1ccc(CNC(=O)CCCCCNC(=O)N2CCn3c2nc2ccccc23)cc1	?	-17%	-2%	?	-2	-2
Cc1cc(C(=O)CSc2nnc(-c3ccc(OC(F)F)cc3)o2)c(C)n1Cc1cccs1	7%	-20%	0%	30%	-4	1
Cc1ccc(NC(=O)Cn2c(=S)[nH]c3ccccc32)cc1	20%	.	2%	?	42	22*
Cc1ccc(-c2ccc(S(=O)(=O)Nc3cccnc3)cc2)cc1	15%	1%	-1%	25%	-27	-3
CC(C)=CC(=O)Oc1ccc(C(=O)N(C)c2ccccc2I)cc1	.	.	.	.	18	-2
Cc1cc(-c2nn(-c3ccccc3F)cc2CN(C)CC(O)CO)c(C)s1 (stereo not given)	?	10%	1%	?	-9	1
Cc1c(OC(C)C(=O)NCC2CCC(C(=O)O)CC2)ccc2c(-c3ccccc3)cc(=O)oc12 (stereo not given)	?	?	-1%	?	13	0
Cc1ccccc1NC(=O)C(C)N1C(=O)c2ccccc2C1=O (stereo not given)	-11%	?	6%	2.9µM*	.	1
Cc1ccccc1C(=O)NC1CC2CCCC(C1)N2Cc1ccccc1 (stereo not given)	-3%	3%	-6%	?	-6	1
CS(=O)(=O)c1ccc(C(=O)NCCN2C(=O)S/C(=C\c3cccnc3)C2=O)cc1[N+](=O)[O-]	5.2µM*	6%	1%	?	8	31*
Cc1ccc2[nH]c3c(Cl)ncnc3c2c1	-24%	-50%	-4%	-5%	9	20
CNC(=O)CN(c1cccc(Br)c1)S(C)(=O)=O	16%	14%	7%	.	10	1
Cc1nnsc1C(=O)N1CCCC(Nc2ccc(F)c(F)c2)C1 (stereo not given)	-6%	12%	-5%	19%	2	8
COc1ccc(S(=O)(=O)NCC2(N3CCOCC3)CCCCC2)cc1OC	?	.	-2%	-9%	.	.
O=C(Nc1ccc2c(c1)OCCO2)c1c(F)cccc1F	263%	0%	-12%	.	74*	41*

High-throughput results from PubChem.
